The structures appear in SMILES notation. The whole screen tested about 290,000 compounds, of which about 11,000 (3.8%) were called active. Many of the other results were omitted from the sample, so actives are more common in it than they were. Unmarked numbers belong to inactive results.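 Rule for the calls: active = mean replicate inhibition above about 79%, with every replicate also reaching it (limit read from the data); inconclusive = only one of the two criteria met; inactive = mean below limit and not every replicate reaching it.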

The experiment deals with FAD-linked sulfhydryl oxidase ALR (Homo sapiens) (UniProt P55789). In words: inhibitors of human ALR sulfhydryl oxidase, primary screen, biochemical, H2O2 detection, HRP-luminol luminescence, single point (AID 485317). As to conditions: purified ALR, DTT oxidation, hits give high values, concentration not given here.
Chain of FAD-linked sulfhydryl oxidase ALR (Homo sapiens) (P55789 whole entry, looked up): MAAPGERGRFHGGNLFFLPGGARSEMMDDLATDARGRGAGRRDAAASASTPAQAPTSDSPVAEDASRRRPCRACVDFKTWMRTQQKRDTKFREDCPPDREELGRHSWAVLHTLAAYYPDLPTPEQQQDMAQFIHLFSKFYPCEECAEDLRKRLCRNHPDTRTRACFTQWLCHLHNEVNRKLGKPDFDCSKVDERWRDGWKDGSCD
For the compound `COc1ccc(-c2cc(C(=O)N(C)CC(=O)Nc3ccccc3Cl)c3ccccc3n2)cc1OC`, the inhibition is -3.41%. Turning to `N#Cc1c(-c2ccccc2)nc(SCc2ccc([N+](=O)[O-])cc2)[nH]c1=O`, the inhibition is 99.5% (active). In the case of `Cc1ccc(S(=O)(=O)Nc2ccc(F)c(S(=O)(=O)N3CCOCC3)c2)cc1` it was -9.01%; in that of `O=C(Nn1cnnc1)c1ccc([N+](=O)[O-])cc1`, -3.87%.

Turning to `COc1ccccc1-c1oc2ccccc2c1C#CCCCCO`, the inhibition is -1.62%.

For `NCCN1CCN2C(=O)CN(C(=O)c3ccccc3)CC12` (stereo not drawn), the inhibition is 1.22%.

As to `CC(C)CN(C(=O)CSc1nncn1C)C1CCS(=O)(=O)C1` (stereo not drawn), the inhibition is 0.148%. In the case of `O=C(N[C@@H]1C/C=C\C[C@@H](CC(=O)N(CCO)Cc2ccccc2)C(=O)N[C@H](Cc2ccccc2)COC1=O)OCC1c2ccccc2-c2ccccc21` it was 5.13%.

In the case of `Cc1ccc(NC(=O)C2CC(=O)N(c3ccc4c(c3)OCCO4)C2)cc1S(=O)(=O)N1CCCCCC1` (stereo not drawn), the inhibition is -0.304%.

For the compound `CCc1nc(SCC(=O)Nc2ccccc2OC)n[nH]1`, the inhibition was -18%.

For the compound `CCOc1ccc(-n2c(SC(C)C(=O)OC)nc3c(c2=O)SCC3)cc1` (stereo not drawn), the inhibition is -1.69%. With `CCN(CC(=O)Nc1c(F)cccc1F)C(=O)c1ccc(S(=O)(=O)N2CCCCC2)cc1`, the inhibition was -1.01%. With `S=c1[nH]nc2c3c4c(sc3ncn12)CCCC4`, the inhibition was 97.9% (active). `CCCCn1c(N)c(N(CC(C)C)C(=O)c2cnc(C)cn2)c(=O)[nH]c1=O`: the inhibition was -2.15%. With `C/C(=C/c1ccccc1)C(=O)N1CCN(c2ccccc2)CC1` the figure was 44%; with `CN(C)N=Nc1ccc2nc[nH]c2c1`, 92.1% (active); with `CSc1ccc(S(=O)(=O)NCC(=O)OCC(=O)NC2(C#N)CCCCC2)cc1[N+](=O)[O-]`, -5.06%. With `CCc1nnc(NS(=O)(=O)c2ccc(N=Cc3c(C)[nH]n(-c4ccc(C)cc4)c3=O)cc2)s1` the figure was 63.1%. With `COc1ccccc1N1CCN(/N=C/c2ccc(O)cc2O)CC1` the figure was 1.54%; with `CCOc1ccccc1NC(=O)Cc1cccs1`, -14.8%. As for `O=C(N/N=C\c1ccc(Br)cc1)c1ccc(Cn2cccn2)o1`, the inhibition is 0.182%.

Take `O=C(OCC(=O)N1CCCCCC1)c1ccc(Br)c(S(=O)(=O)N2CCOCC2)c1`: the inhibition is -8.29%. In the case of `Cc1[nH]c2ccccc2c1SCC(=O)Nc1nccs1` it was 97.1% (active).

`Cc1c(NC(=O)CSc2nnc(-c3cccnc3)n2N)c(=O)n(-c2ccccc2)n1C`: the inhibition is 1.09%. With `Cc1cc(C(=O)OCC(=O)Nc2ccccc2Cl)c(C)o1`, the inhibition was -4%. With `CCN(CC(=O)Nc1cc(Cl)ccc1C)C(=O)Cn1c(=O)cnc2ccccc21` the figure was 0.937%; with `O=C(NNC(=O)c1cccc(S(=O)(=O)Nc2ccc(Cl)cc2)c1)c1ccc(=O)[nH]c1`, -5.3%. In the case of `COc1cccc(C(=O)Nc2ccc(N3CCCC3)cc2)c1` it was 100% (active); in that of `Cc1cccc(N2CCN(C(=O)C3CCN(S(=O)(=O)c4cnc[nH]4)CC3)CC2)c1C`, 0.188%. On to `CC1(C)CC(=O)C=C(c2cccc3c2Oc2ccccc2S3)C1`, for which the inhibition was -3.51%. With `CCOC(=O)c1ccc(NC2Nc3cc(C)nn3S2)cc1` (stereo not drawn) the figure was -10.5%; with `COc1ccccc1CN1CC(C(=O)NCCc2cn[nH]c2)CCC1=O` (stereo not drawn), -0.59%; with `COc1ccc(S(=O)(=O)Nc2c(C)n(C)n(-c3ccccc3)c2=O)cc1`, -9.38%. With `C(=C\c1ccccc1)/CSc1nnc(-c2cccnc2)n1Cc1ccco1` the figure was 87.9% (active); with `COc1ccc2[nH]c(C(=O)N/N=C/c3cc(OC)c(OC)c(OC)c3)cc2c1`, 90.9% (active).

Turning to `Nc1ccccc1Sc1cc(Cl)nnc1Cl`, the inhibition is 1.19%. In the case of `O=[N+]([O-])c1ccc(S(=O)(=O)Nc2cccc(-c3ccc(N4CCCC4)nn3)c2)cc1` it was 0.216%; in that of `Cc1c(C(=O)NNC(=O)c2ccncc2)oc2ccccc12`, 2.8%; in that of `Cn1cnnc1SCC(=O)Nc1ccc(N2CCOCC2)cc1`, 95.8% (active). With `COc1ccc(N2CCN(S(=O)(=O)c3cc4c5c(c3)C(C)C(=O)N5CCC4)CC2)cc1` (stereo not drawn) the figure was 22.9%. Regarding `Cc1ccc(Nc2ccc(C(N)=O)cc2[N+](=O)[O-])cc1`, the inhibition is -3.97%. For `Cc1nn(Cc2ccccc2)c(C)c1CNC(=O)c1ccc(F)c(S(=O)(=O)N2CCOCC2)c1`, the inhibition was -0.911%. For `O=C(C1CCC(=O)N(C2CC2)C1)N1CCN(c2ccc(Cl)cc2)CC1` (stereo not drawn), the inhibition was 96.7% (active).

Take `COc1ccccc1C(=O)NCCC(=O)N(C)Cc1cccnc1`: the inhibition was -1.19%. In the case of `CSc1ncccc1C(=O)Nc1nc2ccc(F)cc2s1` it was -2.85%. Consider `Cc1cc(Nc2ccccc2)n(CCC#N)n1`, for which the inhibition was 98.6% (active). `COc1ccc(C2=NOC(Cn3nc(C(=O)NCc4ccc5c(c4)OCO5)cc3-c3ccccc3)C2)cc1` (stereo not drawn): the inhibition is -0.145%. Turning to `O=C1CSC(c2ccccc2)N1c1nc(-c2ccc(Cl)cc2Cl)cs1` (stereo not drawn), the inhibition is -3%.

For the compound `CS(=O)(=O)c1ccc(Cl)c(NC(=O)COC(=O)c2ncc(Cl)c(Cl)c2Cl)c1`, the inhibition was 0.688%. For the compound `CC1CCN(C(=O)/C(=C\c2ccccc2)NC(=O)c2ccccc2)CC1`, the inhibition was 8.11%. For the compound `COc1cc(CC(=O)Nc2nc(-c3ccc(F)c(F)c3)cs2)cc(OC)c1OC`, the inhibition is 0.225%.

Take `COc1ccc(NC(=O)CSc2ncnc3[nH]ncc23)cc1`: the inhibition is 98.6% (active). For the compound `COc1ccc(C(=O)NC(=S)Nc2ccc(N3CCCC3)cc2)cc1OC`, the inhibition was 2.05%. With `COc1ccccc1-c1c(C#N)c(N)nc2c1CCC2` the figure was 0.706%; with `Cc1cccc(C(=O)N2CCC(c3nc4ccccc4s3)CC2)c1`, -11.6%. With `CCC(=O)NNc1cc(=O)c2c(=O)n(C)c(=O)n(C)c2[nH]1`, the inhibition is -4.74%.

As for `COc1ccc(C(=O)NC(Cc2ccc(OC(=O)c3ccc(OC)cc3)cc2)C(=O)O)cc1` (stereo not drawn), the inhibition is 15.2%. In the case of `CCOc1ccc(/C=C/C(=O)OCC(=O)c2ccccc2OC)cc1OC` it was 1.49%; in that of `CC(C)CCNc1nc(N2CCCC2)c2c(c1C#N)CCN(C)C2`, 89.2% (active). As to `CCOc1ccc(Br)cc1CSC(=N)N`, the inhibition was 98.3% (active). Turning to `CCOC(=O)c1c(NC(=S)Nc2ccccc2C)sc2c1CCC2`, the inhibition was -0.578%.

`CC(=O)CCC(=O)c1ccc2ccccc2c1`: the inhibition is -2.18%.

For the compound `O=C(CCN1C(=O)C2CCCCC2C1=O)Nc1ccc(OC(F)F)cc1` (stereo not drawn), the inhibition is -7.6%. With `CC1(C)C2CC[C@]3(C)C(CC=C4[C@@H]5C[C@@](C)(CO)CC[C@]5(C(=O)O)CC[C@]43C)[C@@]2(C)CC[C@@H]1O` (stereo partly drawn) the figure was -8.21%. As for `O=C(c1n[nH]c2c1CCC2)N1CCCC(Nc2cccc(F)c2)C1` (stereo not drawn), the inhibition is 99.1% (active).

As for `CC1CCCCC12NC(=O)N(CC(=O)OCC(=O)NCc1ccc(F)cc1)C2=O` (stereo not drawn), the inhibition is -8.04%. In the case of `O=C(NN=C1CCC(=NNC(=O)c2cccnc2)CC1)c1cccnc1` it was 99.1% (active).

For the compound `CCCCCN(C(=O)CCC(=O)OCC(=O)NC1CCC(C)CC1)c1c(N)n(CCCC)c(=O)[nH]c1=O` (stereo not drawn), the inhibition was -10.8%. As for `O=C(OCC(=O)N1CCCCC1)c1ccc(OC(F)(F)F)cc1`, the inhibition was -5.55%. With `Cc1ccc(S(=O)(=O)N/N=C\c2cc3c(cc2[N+](=O)[O-])OCO3)cc1` the figure was -3.17%; with `Cc1ccc(/C=N/NC(=O)CSc2nc3ccccc3o2)cc1`, -3.09%. With `O=C(CNC(=O)c1cccnc1)N/N=C/c1cccnc1` the figure was -3.02%; with `Cc1nc(NNC(=O)c2ccccc2)cc(-c2ccccc2)n1`, 90.8% (active). As for `CCN(CC(=O)Nc1ccccc1OC)C(=O)CC1CC2CCC1C2` (stereo not drawn), the inhibition was 1.64%. In the case of `COc1cc(N=Cc2c(O)c3ccccc3oc2=O)c(OC)cc1Cl` it was -4.24%; in that of `COCCn1c(SCC(=O)Nc2ccccc2F)nc2c(c1=O)SCC2`, 23.5%; in that of `COc1ncnc2c1N=C1CC(C)(C)CC(N)=C1S2`, 99% (active). In the case of `Cc1cc(OCC(=O)N(C)c2c(N)n(Cc3ccccc3)c(=O)[nH]c2=O)c(C(C)C)cc1Cl` it was -4.09%; in that of `Cc1ccnc(N2CCCC(C(=O)NC3CC3)C2)n1` (stereo not drawn), 1.74%. Turning to `COc1ccc(CNc2nc3c(c(=O)[nH]c(=O)n3C)n2Cc2ccccc2)cc1`, the inhibition was -2.89%. In the case of `CC1=NNC(=O)C1Cc1c(Cl)cccc1Cl` (stereo not drawn) it was 13.8%.

Regarding `Cc1cccc(N2C(=O)SC(SC(=Nc3ccccc3)Nc3ccccc3)C2=O)c1` (stereo not drawn), the inhibition is 0.802%. In the case of `NC(=O)c1oc2ccccc2c1NC(=O)Cc1ccccc1` it was -7.38%; in that of `COc1ccc(-c2csc3ncnc(N4CCN(S(=O)(=O)c5cccc(F)c5)CC4)c23)cc1`, 0.272%; in that of `Cc1cc(-c2n[nH]c(=S)n2/N=C/c2ccco2)n[nH]1`, -0.903%.

Take `CCCCOC(=O)CCCc1ccc([N+](=O)[O-])cc1[N+](=O)[O-]`: the inhibition was -8.65%. In the case of `Cc1cc(NC(=O)CSCc2ccccc2C)no1` it was 29%; in that of `COc1ccc(NC(=O)COC(=O)c2n[nH]c3ccccc23)c(OC)c1`, -2.04%.

For the origin of these results see PubChem BioAssay AID485317 (Broad Institute, 2010).
